Measured values as given in PubChem BioAssay (EPA / NIEHS).
Activity calls are given as the source filed them. The calls were made as follows: active = hit-call score of the fitted dose curve at least 0.9, where 1 is the maximum; inactive = score below 0.9.

How the values were obtained:
[1] = BSK_CASM3C_SRB: Viability Assessment in the BioMAP Diversity Plus: CASM3C Assay (AID 2283050); details: primary human coronary artery smooth muscle cells;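 also: total protein by SRB staining as cytotoxicity measure in parallel cultures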
[2] = read-out: Thrombomodulin, THBD (gene 7056); experiment: BSK_CASM3C_Thrombomodulin: BioMAP Diversity Plus: CASM3C Assay for Thrombomodulin Biomarker Activity (AID 2283051); details: primary human coronary artery smooth muscle cells; actives raise or lower the signal;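 also: thrombomodulin protein level measured by ELISA 24 h after dosing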
[3] = read-out: Tissue Factor, F3 (gene 2152); experiment: BSK_CASM3C_TissueFactor: BioMAP Diversity Plus: CASM3C Assay for Tissue Factor Biomarker Activity (AID 2283052); details: primary human coronary artery smooth muscle cells; actives raise or lower the signal;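 also: cell surface tissue factor protein level read by ELISA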
[4] = read-out: Interferon-gamma inducible Protein 10 (IP10), CXCL10 (gene 3627); experiment: BSK_hDFCGF_IP10: BioMAP Diversity Plus: hDFCGF Assay for Interferon-gamma inducible Protein 10 (IP10) Biomarker Activity (AID 2283053); details: primary human foreskin fibroblasts; actives raise or lower the signal
Method in brief: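 Cells: human dermal foreskin fibroblasts. Exposure: 24 h post-dosing. Detection: IP-10 ELISA, with values expressed against DMSO controls and fitted in both directions.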

[5] = read-out: Urokinase-type plasminogen activator receptor (uPAR), PLAUR (gene 5329); experiment: BSK_CASM3C_uPAR: BioMAP Diversity Plus: CASM3C Assay for Urokinase-type plasminogen activator receptor (uPAR) Biomarker Activity (AID 2283054); details: primary human coronary artery smooth muscle cells; actives raise or lower the signal;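 also: cell-surface uPAR protein level quantified by ELISA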
[6] = read-out: Vascular cell adhesion molecule 1 (VCAM1), VCAM1 (gene 7412); experiment: BSK_CASM3C_VCAM1: BioMAP Diversity Plus: CASM3C Assay for Vascular cell adhesion molecule 1 (VCAM1) Biomarker Activity (AID 2283055); details: primary human coronary artery smooth muscle cells; actives raise or lower the signal;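 also: VCAM-1 protein level quantified by ELISA on the cells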
[7] = read-out: Collagen III, COL3A1 (gene 1281); experiment: BSK_hDFCGF_CollagenIII: BioMAP Diversity Plus: hDFCGF Assay for Collagen III Biomarker Activity (AID 2283056); details: primary human foreskin fibroblasts; actives raise or lower the signal
Method in brief: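 Response relative to DMSO, fitted in both directions, reflects ELISA-measured collagen III in human primary skin fibroblasts 24 h after compound addition.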

[8] = read-out: Epidermal growth factor receptor (EGFR), EGFR (gene 1956); experiment: BSK_hDFCGF_EGFR: BioMAP Diversity Plus: hDFCGF Assay for Epidermal growth factor receptor (EGFR) Biomarker Activity (AID 2283057); details: primary human foreskin fibroblasts; actives raise or lower the signal
Method in brief: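 Dosing human primary skin fibroblasts, then measuring surface EGFR by ELISA at 24 h, gives the endpoint; gains and losses relative to DMSO were fitted in both directions.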

[9] = read-out: Interleukin-8 (IL8), CXCL8 (gene 3576); experiment: BSK_hDFCGF_IL8: BioMAP Diversity Plus: hDFCGF Assay for Interleukin-8 (IL8) Biomarker Activity (AID 2283058); details: primary human foreskin fibroblasts; actives raise or lower the signal
Method in brief: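 Fibroblast monolayers (human foreskin, hDFCGF) received test chemical for 24 h before ELISA detection of IL-8; either increases or decreases relative to DMSO count as activity.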

[10] = BSK_hDFCGF_Proliferation: Cell Proliferation Assessment in the BioMAP Diversity Plus: hDFCGF Assay (AID 2283059); details: primary human foreskin fibroblasts;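 also: curves fitted for both rise and fall of signal versus DMSO baseline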
Method in brief: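 Primary human foreskin fibroblasts, sub-confluent; […]; 10% TCA fix, 0.1% SRB stain, A560 total protein. Gain/loss fitted bidirectionally vs DMSO control.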

[11] = BSK_hDFCGF_SRB: Viability Assessment in the BioMAP Diversity Plus: hDFCGF Assay (AID 2283061); details: primary human foreskin fibroblasts;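 also: cells exposed to compound for 24 h before the read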
Method in brief: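 SRB-based viability read on primary human skin fibroblasts at 24 h: TCA fixation, 0.1% dye, 560 nm. Gain or loss of signal is fitted against the DMSO negative control.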

[12] = read-out: TIMP metallopeptidase inhibitor 1 (TIMP1), TIMP1 (gene 7076); experiment: BSK_hDFCGF_TIMP1: BioMAP Diversity Plus: hDFCGF Assay for TIMP metallopeptidase inhibitor 1 (TIMP1) Biomarker Activity (AID 2283062); details: primary human foreskin fibroblasts; actives raise or lower the signal
Method in brief: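 Bidirectional curve fitting against DMSO baseline yielded this endpoint, based on ELISA detection of TIMP-1 in primary human foreskin fibroblasts exposed to compound for 24 h.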

[13] = read-out: Monokine induced gamma interferon (MIG), CXCL9 (gene 4283); experiment: BSK_hDFCGF_MIG: BioMAP Diversity Plus: hDFCGF Assay for Monokine induced gamma interferon (MIG) Biomarker Activity (AID 2283063); details: primary human foreskin fibroblasts; actives raise or lower the signal
Method in brief: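 Endpoint derived by bidirectional fitting relative to DMSO; MIG quantified via ELISA in primary human foreskin fibroblasts harvested 24 h after dosing.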

[14] = read-out: Matrix Metallopeptidase 1 (MMP1), MMP1 (gene 4312); experiment: BSK_hDFCGF_MMP1: BioMAP Diversity Plus: hDFCGF Assay for Matrix Metallopeptidase 1 (MMP1) Biomarker Activity (AID 2283064); details: primary human foreskin fibroblasts; actives raise or lower the signal
Method in brief: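 ELISA read-out of MMP1 from human foreskin fibroblasts (primary skin cells), 24 h post-dose. Gain or loss of signal was fitted bidirectionally versus DMSO negative control; cytotoxicity was checked by SRB in parallel cultures.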

[15] = read-out: Vascular cell adhesion molecule 1 (VCAM1), VCAM1 (gene 7412); experiment: BSK_hDFCGF_VCAM1: BioMAP Diversity Plus: hDFCGF Assay for Vascular cell adhesion molecule 1 (VCAM1) Biomarker Activity (AID 2283065); details: primary human foreskin fibroblasts; actives raise or lower the signal;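 as to AC50: VCAM-1 protein level quantified by ELISA after 24 h chemical exposure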
Method in brief: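 Measured after 24 h chemical treatment of primary human skin fibroblasts, VCAM-1 was detected by ELISA and concentration-response analysed in both directions versus DMSO vehicle.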

[16] = read-out: Plasminogen activator inhibitor-1 (PAI1), SERPINE1 (gene 5054); experiment: BSK_hDFCGF_PAI1: BioMAP Diversity Plus: hDFCGF Assay for Plasminogen activator inhibitor-1 (PAI1) Biomarker Activity (AID 2283066); details: primary human foreskin fibroblasts; actives raise or lower the signal
Method in brief: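 Fibroblasts from human foreskin were treated with test chemical. After 24 h, PAI-1 was measured by ELISA. Activity was fitted in both directions relative to DMSO.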

[17] = read-out: Intercellular Adhesion Molecule 1 (ICAM1), ICAM1 (gene 3383); experiment: BSK_KF3CT_ICAM1: BioMAP Diversity Plus: KF3CT Assay for Intercellular Adhesion Molecule 1 (ICAM1) Biomarker Activity (AID 2283067); details: primary human keratinocytes with fibroblasts; actives raise or lower the signal
Method in brief: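 Bidirectional curve fitting against a DMSO baseline was applied to ICAM-1 ELISA signal from primary human skin co-cultures harvested 24 h after treatment, with SRB staining of parallel wells for overt cytotoxicity.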

[18] = read-out: Interferon-gamma inducible Protein 10 (IP10), CXCL10 (gene 3627); experiment: BSK_KF3CT_IP10: BioMAP Diversity Plus: KF3CT Assay for Interferon-gamma inducible Protein 10 (IP10) Biomarker Activity (AID 2283068); details: primary human keratinocytes with fibroblasts; actives raise or lower the signal
Method in brief: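 In a primary skin co-culture of keratinocytes and fibroblasts, IP-10 is quantified by ELISA at 24 h after dosing. SRB staining of parallel wells monitors overt toxicity. Curves are fitted both directions against DMSO.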

[19] = BSK_KF3CT_SRB: Viability Assessment in the BioMAP Diversity Plus: KF3CT Assay (AID 2283069); details: primary human keratinocytes with fibroblasts;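 also: total protein by sulforhodamine B staining as a cytotoxicity measure; fitted for both signal gain and loss against DMSO baseline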
Method in brief: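 SRB read-out at 560 nm (0.1% stain, TCA-fixed cells) gauges overt cytotoxicity in a human skin keratinocyte–fibroblast co-culture 24 h post-dosing. Signal change was fitted bidirectionally relative to DMSO control.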

Measured: AC50

Cc1cc(-c2ccc(N)c(C)c2)ccc1N
inactive: [1] | [2] | [3] | [4] | [5] | [6] | [7] | [8] | [9] | [10] | [11] | [12] | [13] | [14] | [15] | [16] | [17] | [18] | [19]

N#Cc1ccc(N(CC(N)=O)CC(F)(F)F)cc1C(F)(F)F
inactive: [1] | [2] | [3] | [4] | [5] | [6] | [7] | [8] | [9] | [10] | [11] | [12] | [13] | [14] | [15] | [16] | [17] | [18] | [19]

c1ccc(-c2ccccc2)cc1
inactive: [1] | [2] | [3] | [4] | [5] | [6] | [7] | [8] | [9] | [10] | [11] | [12] | [13] | [14] | [15] | [16] | [17] | [18] | [19]

CN(C)c1nc(=O)n(C2CCCCC2)c(=O)n1C
inactive: [1] | [2] | [3] | [4] | [5] | [6] | [7] | [8] | [9] | [10] | [11] | [12] | [13] | [14] | [15] | [16] | [17] | [18] | [19]

Cc1cccc(C)c1N
inactive: [1] | [2] | [3] | [4] | [5] | [6] | [7] | [8] | [9] | [10] | [11] | [12] | [13] | [14] | [15] | [16] | [17] | [18] | [19]

CCC(C)(CC)c1cc(NC(=O)c2c(OC)cccc2OC)on1
inactive: [1] | [2] | [3] | [4] | [5] | [6] | [7] | [8] | [9] | [10] | [11] | [12] | [13] | [14] | [15] | [16] | [17] | [18] | [19]

C1CC2OC2CC1C1CO1 (centres undefined)
inactive: [1] | [2] | [3] | [4] | [5] | [6] | [7] | [8] | [9] | [10] | [11] | [12] | [13] | [14] | [15] | [16] | [17] | [18] | [19]

CC(C)(c1ccccc1)c1ccc(O)cc1
inactive: [3] | [5] | [8]
active: [1] 29.5 µM | [2] 20 µM | [4] 34.1 µM | [6] 28.6 µM | [7] 32.2 µM | [9] 30.8 µM | [10] 29.3 µM | [11] 33.8 µM | [12] 32 µM | [13] 39 µM | [14] 32.8 µM | [15] 34.7 µM | [16] 32.2 µM | [17] 36.9 µM | [18] 35.9 µM | [19] 33.1 µM

Nc1ccc(-c2ccc(N)cc2)cc1
inactive: [1] | [2] | [3] | [4] | [5] | [6] | [7] | [8] | [9] | [10] | [11] | [12] | [13] | [14] | [15] | [16] | [17] | [18] | [19]

CC(c1ccc(O)cc1)(c1ccc(O)cc1)c1ccc(O)cc1
inactive: [2] | [3] | [8] | [12]
active: [1] 4.79 µM | [4] 25.6 µM | [5] 6.77 µM | [6] 5.31 µM | [7] 3.78 µM | [9] 36.6 µM | [10] 23.6 µM | [11] 29.2 µM | [13] 23.8 µM | [14] 39.2 µM | [15] 8.14 µM | [16] 20.5 µM | [17] 20 µM | [18] 22.3 µM | [19] 29.9 µM

O=S(=O)(O)C(F)(F)C(F)(F)C(F)(F)C(F)(F)F
inactive: [1] | [2] | [3] | [4] | [5] | [6] | [7] | [8] | [9] | [10] | [11] | [12] | [13] | [14] | [15] | [16] | [17] | [18] | [19]
